Values joined by “and” are separate entries in the source; they are usually repeats but may differ in a detail not shown here. Identical values can stand only once. The panel holds about 83,000 compounds, 20% with a hit somewhere; the sample as a whole holds those more often.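 Treatment: one concentration, 48 hours, 96-well format. Scoring: percent growth, with anything below 10 considered active.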 Active and inactive are the calls of the source.
Legend:
Assay in all cases: NCI-60 one-dose screen, 48 h (100 = growth as untreated, 0 = no growth, -100 = all killed)
Conditions in all cases: 10 µM unless noted
[1] = test system: HCT-15 colon
[2] = test system: HT29 colon
[3] = test system: SNB-75 CNS
[4] = test system: SNB-19 CNS
[5] = test system: U251 CNS
[6] = test system: PC-3 prostate
[7] = test system: SK-MEL-5 melanoma
[8] = test system: UACC-62 melanoma
[9] = test system: LOX IMVI melanoma
[10] = test system: SK-MEL-28 melanoma

Measured: growth

C#CCOc1cccc(Nc2ncc3ncn(C4CCN(C(=O)CCl)C4)c3n2)c1 (stereo not given)
active: [1] 6.97% [6.25 µM] | [9] -55.1% [6.25 µM]
inactive: [2] 23.4% [6.25 µM] | [3] 72.6% [6.25 µM] | [4] 64.6% [6.25 µM] | [5] 43.2% [6.25 µM] | [6] 74.9% [6.25 µM] | [7] 39.1% [6.25 µM] | [8] 44.8% [6.25 µM] | [10] 78% [6.25 µM]

COc1nc2ccc(C)cc2cc1/C=[N+](\[O-])c1ccccc1
inactive: [1] 77.2% | [2] 95.1% | [3] 79.5% | [4] 86.6% | [5] 95.4% | [6] 68.2% | [7] 96.2% | [8] 76.6% | [9] 77.8% | [10] 97.6%

O=C(CN1C(=O)S/C(=C\C(Cl)=C\c2ccccc2)C1=O)NC1C=CS(=O)(=O)C1 (stereo not given)
active: [1] -18.1% | [2] -6.75% | [8] -19.2% | [9] -73.5% | [10] -9.63%
inactive: [3] 19% | [4] 40.4% | [5] 16.9% | [6] 19.7% | [7] 17.1%

COc1ccc(-c2cc3cnc4ccccc4c3oc2=O)cc1
inactive: [1] 92.3% | [2] 96.8% | [3] 104% | [4] 99% | [5] 94% | [6] 92.5% | [7] 104% | [8] 96.5% | [9] 97.6% | [10] 100%

CCNC(=O)Oc1ccc(/C(=C(/C)Cc2ccc(OC)cc2)c2ccc(OCCN(CC)CC)cc2)cc1
active: [1] 2.84% | [2] -42.2% | [7] -97.1% | [8] -16.4% | [9] -75.2% | [10] -60%
inactive: [3] 80.8% | [4] 74.5% | [5] 33.9% | [6] 56.5%

O=c1cc(N/N=C/c2ccc(F)cc2)c2cc(Cl)ccc2[nH]1
active: [6] -43%
inactive: [1] 83.4% | [2] 88.4% | [3] 131% | [4] 91.1% | [5] 94.4% | [7] 11.6% | [8] 80.4% | [9] 95.6% | [10] 90%

CC(=O)N1N=C(c2ccc(F)cc2)CC1c1sc(N(C)Cc2ccccc2)nc1Cl (stereo not given)
inactive: [1] 88.5% | [2] 94.4% | [3] 92.3% | [4] 101% | [5] 98.5% | [6] 86.3% | [7] 103% | [8] 81.2% | [9] 96.4% | [10] 114%

CCN(c1cc(-c2ccc(CN3CCC(/C=C/S(=O)(=O)c4ccccc4)CC3)cc2)cc(C(=O)NCc2c(C)cc(C)[nH]c2=O)c1C)C1CCOCC1
inactive: [1] 54.8% | [2] 21.2% | [3] 37.5% | [4] 80.1% | [5] 66.9% | [6] 53.7% | [7] 71.9% | [8] 76.6% | [9] 68.9% | [10] 97.9%

C#CCn1cnc2cnc(Nc3cccc(NC(=O)CCl)c3)nc21
inactive: [4] 11.5% [6.25 µM] | [6] 18.9% [6.25 µM] | [10] 14.5% [6.25 µM]
active: [1] 6.26% [6.25 µM] | [2] 0.208% [6.25 µM] | [3] -28.7% [6.25 µM] | [5] -49.2% [6.25 µM] | [7] -59.4% [6.25 µM] | [8] -23.1% [6.25 µM] | [9] -48.6% [6.25 µM]

Cc1ccc(-c2nc3nc(-c4ccccc4)nc(N4CCCNCC4)c3o2)cc1
inactive: [4] 25.9%
active: [1] -81.5% | [2] -86.1% | [3] -59.8% | [5] -84.9% | [6] -88.9% | [7] -57.3% | [8] -81.4% | [9] -89.8% | [10] -89.3%

O=C(NCCCN1CCCCC1)c1ccc(-c2nc3ccc4[nH]ncc4c3c3c2CCCC3)cc1
inactive: [1] 58.4% | [2] 50.7% | [3] 17.6% | [4] 78.2% | [5] 66.7% | [6] 29% | [7] 76.2% | [8] 62.6% | [9] 48.3% | [10] 72.2%

Cc1ccc(C(=O)c2ccc(CC(=O)N=Nc3c(O)[nH]c4ccc(OC(F)(F)F)cc34)n2C)cc1
inactive: [1] 93.3% | [2] 107% | [3] 82.1% | [4] 94% | [5] 97% | [6] 98.6% | [7] 97.3% | [8] 106% | [9] 89.8% | [10] 99.9%

COc1ccc(C2=C(CN)C(O)NC(=NCC(=O)c3ccc4ccccc4c3)N2)cc1 (stereo not given)
inactive: [1] 106% | [2] 101% | [3] 87.2% | [4] 104% | [5] 102% | [6] 104% | [7] 108% | [8] 101% | [9] 95.5% | [10] 103%

O=C(O)C1C2CCC1C(O)C2 (stereo not given)
inactive: [1] 106% and 103% | [2] 102% | [3] 101% and 92.9% | [4] 102% and 108% | [5] 94.6% and 99.6% | [6] 110% and 95.9% | [7] 101% and 110% | [8] 110% and 108% | [9] 95.4% and 95.5% | [10] 104% and 110%

CC(C)=CCc1cc(O)c(O)c2oc3cc(O)cc(O)c3c(=O)c12
inactive: [1] 22.3% | [2] 91.7% | [3] 60.2% | [4] 52.6% | [5] 41% | [6] 68.8% | [7] 56.1% | [8] 54% | [9] 32.6% | [10] 84.4%

O=C1/C(=C/c2ccc(-c3cccc(C(F)(F)F)c3)o2)SC(=S)N1CCc1ccc(O)cc1
inactive: [1] 68.6% | [2] 80.4% | [3] 56.7% | [4] 104% | [5] 87.2% | [6] 62.6% | [7] 90.1% | [8] 59% | [9] 68.7% | [10] 95.8%

COc1ccc(/C=C/C(=O)c2cc3c(N)c(C(=O)Nc4ccccc4)sc3nc2C)cc1
active: [1] 5.97% | [2] -3.68% | [4] 1.78% | [5] 1.52% | [7] 4.63% | [9] 2.65%
inactive: [3] 11.9% | [6] 17.1% | [8] 22.9% | [10] 52%

O=C(Oc1ccc(CO[N+](=O)[O-])cc1)c1ccccc1
active: [1] -83% | [2] -60% | [3] -97.9% | [4] -78.8% | [5] -91.2% | [6] -91.7% | [7] -96.1% | [8] -76.3% | [9] -87.4% | [10] -71.9%

O=C1Nc2ccccc2/C1=C/c1cccn1CCCCCn1c2ccccc2c(=O)c2ccccc21
inactive: [1] 28.9% | [2] 89.5% | [3] 86.7% | [4] 95.3% | [5] 93.4% | [6] 42% | [7] 32.2% | [8] 48.2% | [9] 80.3% | [10] 88.1%

C=CCOc1ccc(/C=C2\SC(=S)N(CCc3ccc(O)cc3)C2=O)cc1
active: [9] -71.2%
inactive: [1] 82.9% | [2] 88.4% | [3] 82% | [4] 93.3% | [5] 86% | [6] 90.4% | [7] 94.4% | [8] 73.8% | [10] 110%

CCCNNC(=O)/C=C/c1ccc(CNCCc2c(C)[nH]c3ccccc23)cc1
active: [2] 5.78% [2.5 µM] | [5] 8.11% [2.5 µM] | [7] -13.3% [2.5 µM] | [8] -46% [2.5 µM] | [9] 0.891% [2.5 µM]
inactive: [1] 42.8% [2.5 µM] | [3] 56.9% [2.5 µM] | [4] 28.6% [2.5 µM] | [6] 31.5% [2.5 µM] | [10] 10.1% [2.5 µM]

CCOC(=O)c1nnn(Cc2cc(=O)oc3c2ccc2ccccc23)c1C
inactive: [1] 104% | [2] 96.7% | [3] 91.6% | [4] 98.2% | [5] 104% | [6] 89.2% | [7] 101% | [8] 98.7% | [9] 101% | [10] 109%

COC(=O)c1c2c(c(C)[n+]([O-])c1C)C(=O)C(NCCN1CCOCC1)=CC2=O
inactive: [1] 69.1% | [2] 27.4% | [3] 106% | [4] 87.5% | [5] 83.6% | [6] 75.2% | [7] 48.5% | [8] 68.4% | [9] 57.2% | [10] 95.2%

From PubChem BioAssay (NCI)
